# In PubChem BioAssay (NCATS):
# Several values for one entry are separate records, joined by “and”; a condition that tells them apart may be missing. Identical values can stand only once. Records with an inconclusive call do not appear. A call without a number means that no potency is given here. Activity calls are given as the source filed them. Calls follow the shape of the dose curve; as a rule, active = well fitted curve in the direction sought with a large enough effect; inconclusive = small, poorly fitted or top-dose-only effect, or another doubt; inactive = no such curve, though single readings can be large; an effect the other way counts as inactive or inconclusive.
# What was measured:
# [1] = Cell Viability - LYMP2-003 (AID 965);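 also: cells exposed to compounds for 24 h before reading; nearly all actives have a fitted effect of over 50% in size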
# How it was run: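 Human lymphoblastoid cells (2500/well) were pre-incubated 5 hr at 37 C, then exposed to compounds over a concentration range for 24 hr at 37 C. Intracellular ATP was read by CellTiter-Glo luminescence; AC50 came from Hill-equation fits.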
# [2] = Cell Viability - LYMP2-004 (AID 966); also: nearly all actives have a fitted effect of over 65% in size
# How it was run: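 Human lymphoblastoid cells (2500/well) in complete medium were treated with compounds for 24 hr at 37 C, then intracellular ATP was measured by CellTiter-Glo luminescence. AC50 values came from Hill-equation fits of concentration-response data.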
# [3] = Cell Viability - LYMP2-005 (AID 967)
# How it was run: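 CellTiter-Glo luminescence (cellular ATP) read-out; LYMP2-005 lymphoblastoid cells, 2500/well, 5 h pre-incubation, then 24 h compound exposure at 37 C in complete medium. Tetraoctylammonium bromide positive control; AC50 by standard Hill fit.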
# [4] = Cell Viability - LYMP2-009 (AID 968); also: nearly all actives have a fitted effect of over 55% in size
# [5] = Cell Viability - LYMP2-011 (AID 969); also: nearly all actives have a fitted effect of over 60% in size
# How it was run: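 Human lymphoblastoid cells (2500/well) were plated in complete medium, preincubated 5 hr at 37 C, then exposed to compounds for 24 hr at 37 C. Intracellular ATP was read by CellTiter-Glo luminescence, and AC50 came from Hill-equation concentration-response fits.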
# [6] = Cell Viability - LYMP2-015 (AID 971); also: nearly all actives have a fitted effect of over 55% in size
# How it was run: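 Human lymphoblastoid cells (2500/well) in complete medium were preincubated 5 hr at 37 C, then compound-treated 24 hr at 37 C. Intracellular ATP was read by CellTiter-Glo luminescence after 30 min at room temperature; AC50 came from Hill-equation concentration-response fits.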
# [7] = Cell Viability - LYMP2-017 (AID 972); also: nearly all actives have a fitted effect of over 55% in size
# How it was run: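 Human lymphoblastoid cells (2500/well) were seeded in complete medium, held 5 hr at 37 C, then exposed to compounds for 24 hr at 37 C. Intracellular ATP was read by CellTiter-Glo luminescence after 30 min at room temperature, with AC50 values from Hill-equation fits.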
# [8] = Cell Viability - LYMP2-019 (AID 973); also: nearly all actives have a fitted effect of over 55% in size
# How it was run: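 Human lymphoblastoid cells were seeded at 2500 cells/well, preincubated 5 hr at 37 C, then exposed to compounds for 24 hr at 37 C in complete medium. Intracellular ATP was measured by CellTiter-Glo luminescence; AC50 from Hill fits.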
# [9] = Cell Viability - LYMP2-021 (AID 974)
# How it was run: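 Human lymphoblastoid cells (2500/well) were preincubated 5 hr at 37 C, then exposed to compounds for 24 hr at 37 C in complete medium. Intracellular ATP was read by CellTiter-Glo luminescence; AC50 came from Hill-equation fits of concentration-response data.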
# [10] = Cell Viability - LYMP2-023 (AID 975); also: nearly all actives have a fitted effect of over 55% in size
# How it was run: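 Human lymphoblastoid cells (2500/well) were preincubated 5 hr at 37 C, then exposed to compounds for 24 hr at 37 C in complete medium. Cellular ATP was read by CellTiter-Glo luminescence, and AC50 came from Hill-equation fits.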
# [11] = Cell Viability - LYMP2-025 (AID 976)
# How it was run: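 Human lymphoblastoid LYMP2-025 cells (2500/well) were pre-incubated 5 hr at 37 C, then treated with compounds for 24 hr at 37 C in complete medium. Viability was read as intracellular ATP by CellTiter-Glo luminescence; AC50 from Hill fits.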
# [12] = Cell Viability - LYMP2-002 (AID 977)
# How it was run: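 Luminescent ATP readout (CellTiter-Glo, 30 min room temperature) after 24 h compound exposure at 37 C of a human lymphoblastoid line, 2500 cells/well. AC50 values derived by standard Hill fitting of qHTS concentration-response data.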
# [13] = Cell Viability - LYMP2-006 (AID 978); also: nearly all actives have a fitted effect of over 60% in size
# How it was run: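 Human lymphoblastoid cells, 2500 per well, were preincubated 5 hr at 37 C, then exposed to compounds for 24 hr at 37 C in complete medium. Viability was read as intracellular ATP by CellTiter-Glo luminescence; AC50 from Hill-equation fits of qHTS concentration-response data.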
# [14] = Cell Viability - LYMP2-007 (AID 979);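 also: cells exposed to compound for 24 h before reading; nearly all actives have a fitted effect of over 60% in size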
# How it was run: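 Human lymphoblastoid cells (2500/well) were plated in complete medium, incubated 5 hr at 37 C, then exposed to compounds for 24 hr at 37 C. Intracellular ATP was read by CellTiter-Glo luminescence after 30 min at room temperature; AC50 from Hill fits.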
# [15] = Cell Viability - LYMP2-008 (AID 980); also: nearly all actives have a fitted effect of over 60% in size
# How it was run: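 Human lymphoblastoid cells (2500/well) were plated, held 5 hr at 37 C, then exposed to compounds for 24 hr at 37 C in complete medium. Intracellular ATP was read by CellTiter-Glo luminescence; AC50 from Hill-fitted concentration-response.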
# [16] = Cell Viability - LYMP2-010 (AID 981); also: nearly all actives have a fitted effect of over 55% in size
# How it was run: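 Human lymphoblastoid LYMP2-010 cells (2500/well) were preincubated 5 hr at 37 C, then exposed to compounds for 24 hr at 37 C in complete medium. Intracellular ATP was measured by CellTiter-Glo luminescence after 30 min at room temperature; AC50 from Hill-fitted concentration-response.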
# [17] = Cell Viability - LYMP2-012 (AID 982)
# [18] = Cell Viability - LYMP2-016 (AID 984); also: nearly all actives have a fitted effect of over 55% in size
# How it was run: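 Human lymphoblastoid cells (LYMP2-016), 2500/well in complete medium, preincubated 5 hr at 37 C, then compound-treated 24 hr at 37 C. Intracellular ATP read by CellTiter-Glo luminescence after 30 min at room temperature; AC50 from Hill-equation concentration-response fits.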
# [19] = Cell Viability - LYMP2-018 (AID 985);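 also: compound exposure lasted 24 hr at 37 °C; nearly all actives have a fitted effect of over 50% in size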
# How it was run: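 Human lymphoblastoid cells (2500/well) were pre-incubated 5 hr at 37 C, then exposed to compounds for 24 hr at 37 C in complete medium. Viability was read as intracellular ATP by CellTiter-Glo luminescence; AC50 values came from Hill-equation fits.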
# [20] = Cell Viability - LYMP2-020 (AID 986); also: nearly all actives have a fitted effect of over 55% in size
# How it was run: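 Human lymphoblastoid cells, 2500/well, were pre-incubated 5 hr at 37 C, then exposed to compounds for 24 hr at 37 C in complete medium. Intracellular ATP was read by CellTiter-Glo luminescence, and AC50 was derived by Hill fitting of concentration-response data.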
# Potency is read from the fitted curve at half-maximal effect.
SMILES,Potency [1],Potency [2],Potency [3],Potency [4],Potency [5],Potency [6],Potency [7],Potency [8],Potency [9],Potency [10],Potency [11],Potency [12],Potency [13],Potency [14],Potency [15],Potency [16],Potency [17],Potency [18],Potency [19],Potency [20]
CCOP(=S)(OCC)Oc1cc(C)nc(C(C)C)n1,inactive,inactive,inactive,inactive,inactive,inactive,inactive,inactive,inactive,inactive,inactive,inactive,inactive,inactive,inactive,inactive,inactive,inactive,inactive,inactive
CC(COc1ccccc1)N(CCCl)Cc1ccccc1 (stereo not given),–,–,–,39.8 µM (active),50.1 µM (active),39.8 µM (active),39.8 µM (active),–,50.1 µM (active),50.1 µM (active),–,50.1 µM (active),50.1 µM (active),39.8 µM (active),39.8 µM (active),–,–,–,–,50.1 µM (active)
OCCOc1ccccc1,inactive,inactive,–,inactive,inactive,inactive,inactive,inactive,inactive,inactive,inactive,inactive,inactive,inactive,inactive,inactive,inactive,inactive,inactive,inactive
CCCC(C)(COC(N)=O)COC(=O)NC(C)C (stereo not given),inactive,inactive,inactive,inactive,inactive,inactive,inactive,inactive,inactive,inactive,inactive,inactive,inactive,inactive,inactive,inactive,inactive,inactive,inactive,inactive
Oc1cccc2cccnc12,12.6 µM (active),15.8 µM (active) and 12.6 µM (active),–,10 µM (active),–,12.6 µM (active),12.6 µM (active) and 10 µM (active),10 µM (active),–,25.1 µM (active),–,25.1 µM (active) and 15.8 µM (active),25.1 µM (active) and 15.8 µM (active),15.8 µM (active),15.8 µM (active) and 12.6 µM (active),12.6 µM (active) and 10 µM (active),15.8 µM (active) and 10 µM (active),15.8 µM (active),12.6 µM (active) and 10 µM (active),12.6 µM (active) and 10 µM (active)
Clc1ccc(COC(Cn2ccnc2)c2ccc(Cl)cc2Cl)cc1 (stereo not given),inactive,–,–,–,79.4 µM (active),inactive,–,–,–,–,–,–,–,50.1 µM (active),50.1 µM (active),–,–,–,50.1 µM (active),–
CC(=O)Oc1ccccc1C(=O)Nc1ncc([N+](=O)[O-])s1,–,–,31.6 µM (active),–,50.1 µM (active),–,–,31.6 µM (active),39.8 µM (active),–,31.6 µM (active),31.6 µM (active),–,–,31.6 µM (active),39.8 µM (active),39.8 µM (active),39.8 µM (active),39.8 µM (active),–
NCC(O)c1ccc(O)cc1 (stereo not given),inactive,inactive,inactive,inactive,inactive,inactive,inactive,inactive,inactive,inactive,inactive,inactive,inactive,inactive,inactive,inactive,inactive,inactive,inactive,inactive
Oc1ccccc1-c1ccccc1,inactive,inactive,inactive,inactive,inactive,inactive,inactive,inactive,inactive,inactive,inactive,inactive,inactive,inactive,inactive,inactive,inactive,inactive,inactive,inactive
N[C@@H](Cc1ccc(N(CCCl)CCCl)cc1)C(=O)O,31.6 µM (active),–,–,39.8 µM (active),39.8 µM (active),31.6 µM (active),39.8 µM (active),39.8 µM (active),39.8 µM (active),39.8 µM (active),–,39.8 µM (active),39.8 µM (active),25.1 µM (active),31.6 µM (active),31.6 µM (active),31.6 µM (active),25.1 µM (active),25.1 µM (active),39.8 µM (active)
Oc1ccc(Cl)cc1Cc1ccccc1,inactive,inactive,inactive,inactive,inactive,inactive,inactive,inactive,inactive,inactive,inactive,inactive,inactive,inactive,inactive,inactive,inactive,inactive,inactive,inactive
CNCC(O)c1ccc(O)cc1 (stereo not given),inactive,inactive,inactive,inactive,inactive,inactive,inactive,inactive,inactive,inactive,inactive,inactive,inactive,inactive,inactive,inactive,inactive,inactive,inactive,inactive
CN(C)CCC=C1c2ccccc2CCc2ccccc21,–,–,–,–,–,31.6 µM (active),–,–,–,–,–,–,–,–,–,–,–,–,–,–
C[C@]12C/C(=C/O)C(=O)C[C@@H]1CC[C@@H]1[C@@H]2CC[C@@]2(C)[C@H]1CC[C@]2(C)O,–,–,inactive,–,–,–,–,–,63.1 µM (active),–,inactive,–,–,–,–,50.1 µM (active),–,–,–,–
c1ccc2c(c1)Nc1ccccc1S2,inactive,inactive,inactive,inactive,inactive,inactive,inactive,inactive,inactive,inactive,inactive,inactive,inactive,inactive,inactive,inactive,inactive,inactive,inactive,inactive
